# Assay results as given in the supplement of paper PMC6555819.
# How the values were obtained:
# Experiment in all cases: PBM binding z-score (relative to random genomic background probes); higher = stronger binding; sequences stand for … in GC…GCGATTGACAGCGTAGAATGAAGG
# [1] = tested on: RARb homodimer (NR concentration 270 nM)
# In short: (§1)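 Binding buffer was PBS pH 7.4 with 2% milk, 0.02% Triton X-100, 1 mM DTT, 0.2 mg/mL BSA and 0.4 mg/ml salmon testes DNA. In it, ligand-free nuclear receptor dimers were incubated 1 h on custom Agilent 4×180K protein-binding microarrays carrying double-stranded probes. Antibodies against each partner (one per run) detected binding, and z-scores were calculated against random background probes after regression normalization of scanned fluorescence.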
# [2] = tested on: RARg:RXRa (NR concentration 270 nM, RXRa partner concentration 90 nM)
# In short: as §1
# [3] = tested on: RARg homodimer (NR concentration 270 nM)
# In short: as §1
# [4] = tested on: RXRa DBDmut IVT, anti-RXR (DBD mutation: RXRa K156A/R161A, NR concentration 90 nM)
# In short: as §1
# [5] = tested on: RXRa homodimer (NR concentration 180 nM)
# In short: as §1
# [6] = tested on: THRa:RXRa (NR concentration 90 nM, RXRa partner concentration 90 nM)
# In short: as §1
# [7] = tested on: THRa homodimer (NR concentration 90 nM)
# In short: as §1
# [8] = tested on: VDR:RXRa (NR concentration 270 nM, RXRa partner concentration 90 nM)
# In short: as §1
# [9] = tested on: VDR homodimer (NR concentration 270 nM)
# In short: as §1
Sequence,PBM binding z-score [1],PBM binding z-score [2],PBM binding z-score [3],PBM binding z-score [4],PBM binding z-score [5],PBM binding z-score [6],PBM binding z-score [7],PBM binding z-score [8],PBM binding z-score [9]
CTCGAAAGGTCGGTTGAGTTGAGTATACGGATAA,1.34,2.4,2.35,1.33,1.81,3.4,0.44,3.45,1.37
AATACAGCGTCACTAGGCCAGAGTAGGTACGAAT,-0.144,-0.145,0.173,-0.271,-0.094,-0.216,-0.342,-0.29,-0.308
CCTACTGGACCACGAAAGGTCATTGATTCAGTGA,4.5,4.44,3.94,1.31,5.46,3.36,1.6,4.17,2.68
ACTAGTTGGTCAGCTGAGGGCACACACAATTCGG,2.11,0.999,1.42,0.326,0.707,3.55,1.29,1.2,0.929
TCTCGAAGGACACGAAGGTCAGAGCTTTCCAGAG,3.75,2.99,3.73,0.817,1.94,2.03,0.331,1.86,0.435
CCAGACAGGTGAGAAGGTAACTCATCCTCGATTA,0.437,0.511,0.745,0.48,0.529,0.505,0.345,0.198,-0.146
ACATGTAGGTTAAGGGTCATTCAGGTTGGTTCGC,3.49,4.68,3.24,2.73,5.95,3.42,2.01,5.84,4.91
ATACCAAGATGATCGTGAGGTCGTTGATACTAAC,1.17,0.596,0.434,0.473,0.929,2.39,1.81,1.78,2.77
AGTCAAAGTTTACTAGGTAACGTAAGATTCAGCT,0.795,0.885,1.46,1.44,0.16,0.591,-0.0944,0.363,0.294
CCGACTGGGGCAAAGGTTAACATACTCAGTACGA,2.4,4.1,2.03,0.365,3.89,2.19,-0.145,2.2,0.335
CCTTACGGGTGACGAGGTTATAGCACGACGAGCG,1.05,1.29,0.849,-0.461,1.95,1.33,0.317,0.935,0.36
CCTACTGGGCCATCCGGTCATTGATATCAACGTT,1.9,0.787,1.34,-0.598,0.106,0.75,0.677,0.0642,0.0499
TCATGTAGGTAAACAGGTGAAAGTCCGTAAGTTA,0.722,0.133,0.0838,0.975,0.516,0.578,0.226,0.613,-0.0362
AGAATGAGGTTATTCAGATCAGGGAATTGCGGTC,0.905,1.51,1.13,2.35,2.13,2.51,0.965,2.7,1.53
TGAAAGAGGTTATAAGATCAGGGAACGTTGCAAA,0.261,2.01,1.15,0.022,2.37,0.935,-0.921,0.894,-0.105
GCTTGTAGATCAAGGTTAAGAACGACTAAGCTAA,0.388,0.414,0.334,0.11,0.789,1.25,-0.079,0.288,0.0114
ATCTCTAGGTAAGACTCAGTTCAGTGAAGAACGC,0.723,0.0914,0.115,0.479,-0.0944,0.922,0.796,0.833,1.42
TCTCGGAGGACGCGAAAGGTCAGAGCTCGACATC,4.26,4.31,4.12,0.446,4.2,3.01,0.235,2.8,0.581
TCTAATTGGTCAAAGGTCACACACTCGAAATGCG,4.96,7.28,6.41,2.51,8.16,4.13,2.44,5.62,3.16
GCAGACAGGTGAAACGCAGGTAACTCCGGGTGGC,0.0338,0.702,-0.185,-0.71,0.572,1.32,-0.603,-0.595,-0.791
CGAACTGGGTCAAGGACAGTGAATCTCCGCACGC,2.55,3.53,3.36,0.955,2.54,2.76,1.56,1.46,0.325
CGTCCAAAGTCATAGGAGGTCAGTGAAGACAGAT,3.55,2.71,2.75,0.438,1.96,4.28,0.808,3.12,1.55
CCGACTGGGTCAAGGTTACCATAACGCACAGCCA,3.15,3.98,4.05,0.852,3.59,2.83,1.51,2.05,1.02
TCAGACAGGGGAAGGTAACTCAGGTACGCAGTCG,0.725,0.0159,-0.128,1.16,0.547,1.38,1.02,0.795,0.491
AGTCAGAGTTCAGGACGAGGTAACGTAAAGCACG,2.72,4.62,4.28,3.5,3.59,3.79,1.53,3.77,3.75
ATCGAAAGGTCGAGGTGACTATAGAGAAAGGGAA,2.73,4.4,4.53,1.37,4.45,2.9,0.607,2.55,0.269
